# According to the supplement of paper PMC13380429:
# How the values were obtained:
# [1] = tested on: Vero E6 infected with SARS-CoV-2; assay: morphology score (similarity to uninfected cells); higher = more like uninfected cells; conditions: 24 h
# [2] = tested on: Vero E6 infected with SARS-CoV-2; assay: SARS-CoV-2 infection rate relative to infected DMSO; higher = more infection, active = 60 or less; conditions: 24 h
SMILES,morphology score [1],SARS-CoV-2 infection rate [2]
COc1ccc(/C=C2\CCCN=C2c2cccnc2)c(OC)c1 (10 µM),0.517,87% (inactive)
O=C(O)CCC(=O)O [succinic-acid] (10 µM),-0.0828,106% (inactive)
CNC(=O)[C@@H](Cc1ccccc1)N(C)C(=O)[C@@H](Cc1ccc2ccccc2c1)N(C)C(=O)/C=C/CC(C)(C)N [tabimorelin] (10 µM),-0.00047,112% (inactive)
CCNC(=O)N1CCN(CCCC(c2ccc(F)cc2)c2ccc(F)cc2)CC1 [amperozide] (10 µM),-0.101,108% (inactive)
Cc1ccc(S(=O)(=O)NC(=O)NN2CC3CCCC3C2)cc1 (configuration not stated) [gliclazide] (10 µM),0.0635,106% (inactive)
CCCOc1ccc(S(=O)(=O)N2CCN(CCO)CC2)cc1-c1nc2c(CCC)cn(CC)c2c(=O)[nH]1 [mirodenafil] (10 µM),0.127,95.5% (inactive)
Cc1cc(Cn2cnc3c2C[C@@H](C(=O)O)N(C(=O)C(c2ccccc2)c2ccccc2)C3)ccc1N(C)C (10 µM),0.0919,99% (inactive)
CC(C)(C)CCN1C[C@@H]2[C@@H](CNC(=O)c3cc(Cl)cc(Cl)c3)[C@@H]2C1 (10 µM),0.324,86% (inactive)
O=C(CCCCCN1C(=O)c2cccc3cccc(c23)C1=O)NO [scriptaid] (10 µM),-0.255,120% (inactive)
CCCN(CCC)C(=O)Cc1c(-c2ccc(Cl)cc2)nc2ccc(Cl)cn12 [alpidem] (10 µM),0.0705,99.5% (inactive)
COc1c(OCCCN2CCOCC2)ccc2c1N=C(NC(=O)c1cnc(N)nc1)N1CCN=C21 [copanlisib] (0.833333 µM),-0.0397,34% (active)
COc1ccc(C2CNC(=O)C2)cc1OC1CCCC1 (configuration not stated) [rolipram] (10 µM),0.39,100% (inactive)
Nc1nc(=O)n([C@@H]2CS[C@H](CO)O2)cc1F [emtricitabine] (10 µM),0.154,114% (inactive)
CNc1ncc2cc(-c3cc(NC(=O)NCCC(C)(C)C)c(F)cc3C)c(C)nc2n1 (10 µM),0.18,106% (inactive)
CO[C@H](C(=O)[C@@H](O)[C@@H](C)O)[C@@H]1Cc2cc3cc(O[C@H]4C[C@@H](O[C@H]5C[C@@H](O)[C@H](O)[C@@H](C)O5)[C@@H](O)[C@@H](C)O4)c(C)c(O)c3c(O)c2C(=O)[C@H]1O[C@H]1C[C@@H](O[C@H]2C[C@@H](O[C@H]3C[C@](C)(O)[C@H](O)[C@@H](C)O3)[C@H](O)[C@@H](C)O2)[C@H](O)[C@@H](C)O1 [plicamycin] (10 µM),-0.159,104% (inactive)
O=C1C(O)=C(O)C(=O)C(O)=C1O [tetroquinone] (10 µM),0.0422,106% (inactive)
Cn1cc(/C=C2\C(=O)Nc3cccnc32)c2ccccc21 (10 µM),-0.0337,92.5% (inactive)
C[C@H](Nc1ncnc2[nH]cnc12)c1cc2ccc(F)cc2nc1-c1ccccn1 (10 µM),0.0578,114% (inactive)
N#CC(Cc1ccc(O)cc1)c1ccc(O)cc1 (configuration not stated) [diarylpropionitrile] (10 µM),0.138,99% (inactive)
CC1(CN)Cc2ccccc2C1 (10 µM),0.0351,112% (inactive)
CC[C@H]1OC(=O)[C@H](C)C(=O)[C@H](C)[C@@H](O[C@@H]2O[C@H](C)C[C@H](N(C)C)[C@H]2O)[C@](C)(OC)C[C@@H](C)C(=O)[C@H](C)[C@H]2N(CCCCn3cnc(-c4cccnc4)c3)C(=O)O[C@]12C [telithromycin] (10 µM),0.0131,118% (inactive)
CC(C)(C)c1[nH]cnc1/C=c1\[nH]c(=O)/c(=C/c2ccccc2)[nH]c1=O [plinabulin] (0.833333 µM),-0.0585,112% (inactive)
Nc1nc(=O)n([C@H]2C[C@H](O)[C@@H](CO)O2)cc1F [fdcyd] (10 µM),-0.201,97.5% (inactive)
CN1C[C@@H]2CN(c3ccc(-c4ccccc4)nn3)C[C@@H]2C1 (10 µM),0.149,91% (inactive)
C[C@]1(COc2ccc(N3CCC(Oc4ccc(OC(F)(F)F)cc4)CC3)cc2)Cn2cc([N+](=O)[O-])nc2O1 [delamanid] (10 µM),-0.0971,110% (inactive)
O=C(/C=C/c1cccc(F)c1)NC1CC1 [cinflumide] (10 µM),-0.00378,110% (inactive)
